Assay [1] can be described thus: ATG_CRE_CIS: Attagene CIS-FACTORIAL HepG2 Assay for human cAMP Responsive Element (CRE) binding protein 3 (AID 2282926). As to conditions: HepG2 CRE cis-reporter, Attagene multiplexed mRNA; actives raise or lower the signal. In short, it runs like this:
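Human liver HepG2, transient MRTU transfection, 24 h compound exposure. Total RNA → oligo(dT) RT → PCR → 6-FAM primer extension → HpaI cut → CE. Activity called both directions vs DMSO.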

Assay [2] concerns the target CCAAT/enhancer-binding protein beta (Homo sapiens) (UniProt P17676). Briefly: ATG_C_EBP_CIS: Attagene CIS-FACTORIAL HepG2 Assay for human CCAAT/Enhancer Binding Protein (C/EBP) beta (AID 2282927). To be noted: HepG2 Attagene cis-factorial transcription factor reporter; actives raise or lower the signal. The gist of the method:
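Endogenous C/EBPb-driven reporter transcripts measured in transfected human HepG2 cells at 24 h via RT-PCR and capillary electrophoresis of labelled fragments. Activity fitted in both directions relative to DMSO baseline.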

The nature of assay [3]: ATG_DR4_LXR_CIS: Attagene CIS-FACTORIAL HepG2 Assay for human Liver X Receptor (LXR), DR4 submotif (AID 2282929). As to conditions: HepG2 Attagene DR4 cis-reporter, mRNA transcription; actives raise or lower the signal. In short, it runs like this: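 Measures endogenous transcription factor activity via a DR4-driven reporter transcript in human HepG2 cells. Compounds incubated 24 h; mRNA quantified by RT-PCR and capillary electrophoresis, analysed as gain or loss of signal versus DMSO.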

A short description of assay [4]: ATG_AP_2_CIS: Attagene CIS-FACTORIAL HepG2 Assay for human Activator Protein 2 (AP-2) (AID 2282932). To be noted: HepG2 AP-2 cis-reporter, Attagene transcription factor profiling; actives raise or lower the signal. In short, it runs like this: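 HepG2, transient MRTU transfection, cis-regulated reporters; 24 h compound exposure; RNA isolated, RT-PCR, 6-FAM labelling, HpaI digest, CE fluorescence. DMSO = negative control/baseline, bidirectional fit.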

The nature of assay [5]: ATG_BRE_CIS: Attagene CIS-FACTORIAL HepG2 Assay for human Bone Morphogenetic Protein (BMP) Response Element (BRE) (AID 2282933). To be noted: HepG2 BMP response element reporter, Attagene transcription factor profiling; actives raise or lower the signal. In short, it runs like this: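 Read-out: reporter mRNA induction quantified by RT-PCR and capillary electrophoresis after 24 h chemical exposure of transfected HepG2 cells. Endogenous factor activity on the BMP response element; gain or loss fitted against DMSO baseline.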

Assay [6] deals with Transcription factor E2F1 (Homo sapiens) (UniProt Q01094). In words: ATG_E2F_CIS: Attagene CIS-FACTORIAL HepG2 Assay for human E2F Transcription Factor 1 (AID 2282935). To be noted: HepG2 Attagene cis-reporter, E2F reporter RNA transcripts; actives raise or lower the signal. The gist of the method:
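Cis-element reporter mRNA induction in transiently transfected HepG2, 24 h exposure. Activity fitted in both directions relative to DMSO negative control.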

The nature of assay [7]: ATG_EGR_CIS: Attagene CIS-FACTORIAL HepG2 Assay for human Early Growth Response 1 (EGR1) (AID 2282938). To be noted: HepG2 Attagene CIS-FACTORIAL EGR reporter mRNA; actives raise or lower the signal. In short, it runs like this: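 Cell-based multiplex transcription assay: HepG2 carrying transfected cis-element reporter units, 24 h chemical treatment. Fluorescence from capillary electrophoresis of RT-PCR products gives mRNA levels; fitting is bidirectional relative to DMSO.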

Assay [8] in a line: ATG_M_19_CIS: Attagene CIS-FACTORIAL HepG2 Assay for M19 Transcription Factor (Internal Marker) (AID 2282939). To be noted: HepG2 Attagene CIS-FACTORIAL M19 internal marker reporter; actives raise or lower the signal. In short, it runs like this:
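Readout: fluorescent reporter-transcript fragments by capillary electrophoresis after RT-PCR. Human HepG2 liver cells carried transfected MRTU constructs reporting endogenous transcription-factor activity; exposure 24 h. Gain or loss of signal fitted relative to DMSO.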

Assay [9] is described as follows: ATG_Ets_CIS: Attagene CIS-FACTORIAL HepG2 Assay for human Erythroblast Transformation Specific (ETS) (AID 2282941). To be noted: HepG2 ETS cis-reporter transcription, actives raise or lower the signal. The gist of the method:
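Human HepG2 hepatoma cells were transiently transfected with promoter-driven reporter constructs and treated for 24 hours. Reporter transcripts were quantified by RT-PCR with fluorescent primer extension; bidirectional curve fitting used DMSO as reference.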

Assay [10] concerns the target Hepatocyte nuclear factor 3-beta (Homo sapiens) (UniProt Q9Y261). In words: ATG_FoxA2_CIS: Attagene CIS-FACTORIAL HepG2 Assay for human Forkhead box A2 (FOXA2) (AID 2282942). As to conditions: HepG2 cis-reporter transcription factor activity, 24 h; actives raise or lower the signal. The gist of the method:
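In transiently transfected human HepG2 cells, promoter-driven reporter mRNA levels after 24 h chemical exposure are determined via RT-PCR with capillary electrophoresis. DMSO serves as baseline for bidirectional fitting.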

A short description of assay [11]: ATG_FoxO_CIS: Attagene CIS-FACTORIAL HepG2 Assay for human Forkhead box O (FoxO) (AID 2282943). To be noted: HepG2 Attagene cis-reporter, FoxO element, mRNA; actives raise or lower the signal. The gist of the method:
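Endogenous transcription factor activity read from multiplexed cis-promoter reporter transcripts in transiently transfected HepG2, 24 h after dosing. Reporter RNA measured via RT-PCR plus capillary electrophoresis of FAM-labeled products; gain or loss relative to DMSO.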

A short description of assay [12]: ATG_GATA_CIS: Attagene CIS-FACTORIAL HepG2 Assay for human GATA Binding Protein (AID 2282944). To be noted: HepG2 GATA cis-element reporter, Attagene multiplex mRNA; actives raise or lower the signal. In short, it runs like this:
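Read-out: fluorescent reporter mRNA fragments resolved by capillary electrophoresis after RT-PCR. Human liver HepG2 cells carried transiently transfected cis-regulated reporter constructs; chemicals incubated 24 h; gain or loss of signal fitted relative to DMSO.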

The nature of assay [13]: ATG_GLI_CIS: Attagene CIS-FACTORIAL HepG2 Assay for human Zinc Finger Protein GLI1 (AID 2282945). As to conditions: HepG2, Attagene cis-factorial reporter mRNA, GLI element; actives raise or lower the signal. In short, it runs like this:
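Bidirectional curve fits relative to DMSO, using reporter mRNA levels from RT-PCR plus capillary electrophoresis. Cells were HepG2 transiently carrying cis-regulated reporter constructs, harvested 24 h after dosing.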

Assay [14] can be described thus: ATG_M_06_CIS: Attagene CIS-FACTORIAL HepG2 Assay for M06 Transcription Factor (Internal Marker) (AID 2282950). As to conditions: HepG2 Attagene CIS-FACTORIAL M06 internal marker reporter; actives raise or lower the signal. In short, it runs like this: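 Terse: HepG2, transient MRTU transfection (FuGene 6), 24 h dosing; total RNA, oligo(dT) RT, PCR, FAM label, HpaI cut, capillary electrophoresis; bidirectional fit vs DMSO baseline; background-control endpoint.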

Assay [15] in a line: ATG_MRE_CIS: Attagene CIS-FACTORIAL HepG2 Assay for human Metal Responsive Element (MRE) (AID 2282954). To be noted: HepG2 MRE cis-reporter transcription, Attagene multiplex; actives raise or lower the signal. The gist of the method:
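Transient MRTU transfection of HepG2 (FuGene 6); 24 h dosing; total RNA → oligo(dT) RT, PCR, 6-FAM primer extension, HpaI cut, CE. Bidirectional fit vs DMSO.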

In assay [16] the target is Paired box protein Pax-6 (Homo sapiens) (UniProt P26367). In words: ATG_Pax6_CIS: Attagene CIS-FACTORIAL HepG2 Assay for human Paired Box 6 (PAX6) (AID 2282956). As to conditions: HepG2 CIS-FACTORIAL PAX6 reporter transcription, RNA readout; actives raise or lower the signal. The gist of the method:
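Multiplexed cis-reporter HepG2 system; 24 h treatment; reporter mRNA read by RT-PCR/CE fluorescence; bidirectional fit vs DMSO.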

Assay [17] can be described thus: ATG_PXRE_CIS: Attagene CIS-FACTORIAL HepG2 Assay for human Pregnane X Receptor Element (PXRE) (AID 2282957). To be noted: HepG2 Attagene CIS-FACTORIAL PXRE reporter, mRNA; actives raise or lower the signal. In short, it runs like this: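 Transfect HepG2 with MRTUs (cis promoter elements); dose chemical, incubate 24 h; isolate RNA, RT with oligo(dT), PCR, 6-FAM label, HpaI cut, CE. Gain/loss fit vs DMSO.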

A short description of assay [18]: ATG_Sox_CIS: Attagene CIS-FACTORIAL HepG2 Assay for human SRY-box transcription factor (SOX) (AID 2282960). To be noted: HepG2 Attagene cis-factorial SOX reporter, mRNA; actives raise or lower the signal. The gist of the method: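 After 24 h of chemical treatment, transfected HepG2 reporter cells are lysed for total RNA. Transcript levels come from RT-PCR with labelled primer extension and capillary electrophoresis, analysed bidirectionally versus DMSO.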

Assay [19] concerns the target Transcription factor Sp1 (Homo sapiens) (UniProt P08047). Briefly: ATG_Sp1_CIS: Attagene CIS-FACTORIAL HepG2 Assay for human Specificity Protein 1 (Sp1) (AID 2282961). As to conditions: HepG2 Sp1 cis-reporter transcription, actives raise or lower the signal. In short, it runs like this: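 Sp1-driven reporter mRNA, read as capillary electrophoresis fluorescence after RT-PCR, in transiently transfected HepG2 cells dosed for 24 h; signal change in either direction relative to DMSO.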

Assay [20] is described as follows: ATG_SREBP_CIS: Attagene CIS-FACTORIAL HepG2 Assay for human Sterol Regulatory Element Binding (SREBP) (AID 2282962). To be noted: HepG2 Attagene cis-factorial SREBP reporter, mRNA; actives raise or lower the signal. In short, it runs like this:
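mRNA induction of transfected cis-promoter reporters in HepG2 cells, 24 h post-dose. Detection: RT-PCR with 6-FAM-labelled products, HpaI digest, capillary electrophoresis. DMSO served as negative control and baseline.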

SMILES strings stand for the structures. Active and inactive are the calls of the source. Rule for the calls: active = hit-call score of the fitted dose curve at least 0.9, where 1 is the maximum; inactive = score below 0.9.

Chain of Paired box protein Pax-6 (Homo sapiens) (P26367 whole entry, looked up): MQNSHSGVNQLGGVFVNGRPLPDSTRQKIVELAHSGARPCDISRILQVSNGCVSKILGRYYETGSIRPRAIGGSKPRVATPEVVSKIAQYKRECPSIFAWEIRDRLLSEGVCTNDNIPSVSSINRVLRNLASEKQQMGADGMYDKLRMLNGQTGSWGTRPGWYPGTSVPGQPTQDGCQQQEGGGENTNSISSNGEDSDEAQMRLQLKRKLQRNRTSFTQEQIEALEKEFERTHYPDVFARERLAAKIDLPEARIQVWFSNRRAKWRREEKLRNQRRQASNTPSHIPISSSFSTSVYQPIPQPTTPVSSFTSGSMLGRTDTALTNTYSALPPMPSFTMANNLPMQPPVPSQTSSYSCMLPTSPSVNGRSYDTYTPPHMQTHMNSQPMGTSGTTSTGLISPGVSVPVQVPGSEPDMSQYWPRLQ
Chain of Transcription factor Sp1 (Homo sapiens) (P08047 whole entry, looked up): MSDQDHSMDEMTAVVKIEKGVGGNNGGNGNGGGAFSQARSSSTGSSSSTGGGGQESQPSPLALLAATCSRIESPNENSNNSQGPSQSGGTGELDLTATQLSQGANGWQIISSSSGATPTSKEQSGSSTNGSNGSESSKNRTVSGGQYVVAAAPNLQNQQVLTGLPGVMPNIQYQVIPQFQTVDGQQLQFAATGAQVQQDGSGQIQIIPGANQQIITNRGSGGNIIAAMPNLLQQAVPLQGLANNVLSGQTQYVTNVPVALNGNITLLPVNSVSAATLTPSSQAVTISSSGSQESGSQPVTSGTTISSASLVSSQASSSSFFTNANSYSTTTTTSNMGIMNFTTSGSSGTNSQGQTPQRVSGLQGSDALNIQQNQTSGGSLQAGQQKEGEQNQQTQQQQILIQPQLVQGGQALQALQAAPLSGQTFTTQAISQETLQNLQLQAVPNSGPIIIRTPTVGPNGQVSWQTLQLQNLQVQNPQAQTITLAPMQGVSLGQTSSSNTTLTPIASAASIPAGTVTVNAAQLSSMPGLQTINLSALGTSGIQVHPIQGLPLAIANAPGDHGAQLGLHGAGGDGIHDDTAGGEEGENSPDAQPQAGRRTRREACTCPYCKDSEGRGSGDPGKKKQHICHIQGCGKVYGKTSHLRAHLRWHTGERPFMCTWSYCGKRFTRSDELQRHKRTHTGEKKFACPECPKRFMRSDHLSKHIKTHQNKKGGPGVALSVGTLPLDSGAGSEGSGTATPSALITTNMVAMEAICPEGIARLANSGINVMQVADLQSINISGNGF
Chain of Transcription factor E2F1 (Homo sapiens) (Q01094 whole entry, looked up): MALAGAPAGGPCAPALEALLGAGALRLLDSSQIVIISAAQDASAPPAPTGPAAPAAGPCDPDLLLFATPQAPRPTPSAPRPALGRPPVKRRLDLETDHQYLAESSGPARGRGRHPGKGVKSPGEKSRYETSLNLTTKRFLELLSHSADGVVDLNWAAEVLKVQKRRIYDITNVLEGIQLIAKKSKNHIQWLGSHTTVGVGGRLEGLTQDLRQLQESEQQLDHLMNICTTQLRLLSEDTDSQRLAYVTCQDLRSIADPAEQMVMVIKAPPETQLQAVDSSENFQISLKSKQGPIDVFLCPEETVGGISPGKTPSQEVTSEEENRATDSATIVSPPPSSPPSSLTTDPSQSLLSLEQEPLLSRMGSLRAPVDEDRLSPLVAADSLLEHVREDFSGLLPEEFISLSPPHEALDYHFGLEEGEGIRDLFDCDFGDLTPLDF
Chain of CCAAT/enhancer-binding protein beta (Homo sapiens) (P17676 whole entry, looked up, the tested form may be a part): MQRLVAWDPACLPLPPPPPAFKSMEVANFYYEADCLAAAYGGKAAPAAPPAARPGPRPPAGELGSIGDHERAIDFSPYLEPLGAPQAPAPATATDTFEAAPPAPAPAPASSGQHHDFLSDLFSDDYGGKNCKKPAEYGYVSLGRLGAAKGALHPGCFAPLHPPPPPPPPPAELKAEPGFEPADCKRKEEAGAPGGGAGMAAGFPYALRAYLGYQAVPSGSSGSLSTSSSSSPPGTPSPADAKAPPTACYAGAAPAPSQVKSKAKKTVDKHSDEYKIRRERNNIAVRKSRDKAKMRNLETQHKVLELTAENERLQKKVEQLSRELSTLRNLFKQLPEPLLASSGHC
Chain of Hepatocyte nuclear factor 3-beta (Homo sapiens) (Q9Y261 whole entry, looked up): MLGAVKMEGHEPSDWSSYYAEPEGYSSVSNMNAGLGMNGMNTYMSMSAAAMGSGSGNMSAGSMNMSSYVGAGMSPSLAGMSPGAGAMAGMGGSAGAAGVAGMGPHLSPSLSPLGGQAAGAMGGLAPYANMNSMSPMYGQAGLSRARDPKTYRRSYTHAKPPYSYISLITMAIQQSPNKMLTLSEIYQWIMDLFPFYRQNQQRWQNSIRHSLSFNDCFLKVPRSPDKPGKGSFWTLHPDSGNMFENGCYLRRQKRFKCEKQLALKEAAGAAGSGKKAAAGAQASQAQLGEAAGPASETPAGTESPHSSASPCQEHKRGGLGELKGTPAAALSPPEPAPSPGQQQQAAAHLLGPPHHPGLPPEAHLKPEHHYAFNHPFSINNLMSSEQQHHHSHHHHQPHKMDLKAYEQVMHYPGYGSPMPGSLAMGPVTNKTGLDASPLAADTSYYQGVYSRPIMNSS

For `CC(C)(C)C(O)C(Oc1ccc(-c2ccccc2)cc1)n1cncn1` (stereo not given), the call in assay [1], in [4], in [5], in [6], in [7] and in assay [8] was inactive. In addition, the compound was classed as inactive in [9], in [10], in [11], in assay [12], in [13] and in assay [14]. In addition, the outcome in [16], in [18] and in [19] was inactive. Further, the AC50 – broadly, the concentration giving half of the maximal activity seen – in assay [2] is 47.1 µM (active); in assay [3], 57.3 µM (active); in assay [15], 42 µM (active); in [17], 1.29 µM (active); in assay [20], 12.7 µM (active).
With `Nc1ccc(-c2ccc(N)c(N)c2)cc1N`, the result in assay [1], in assay [2], in assay [3], in assay [4], in assay [5] and in assay [6] was inactive. For the same compound, the outcome in assay [7], in assay [8], in [9], in [10], in [11] and in [12] was inactive. Besides, the compound was classed as inactive in assay [13], in assay [14], in assay [15], in assay [16], in [17] and in assay [18]. For the same compound, the outcome in assay [19] and in [20] was inactive.
In the case of `Oc1cc(Cl)ccc1Cl`, the compound was called inactive in assay [1], in [2], in [3], in [4], in [5] and in assay [6]. Further, the outcome in [7], in assay [8], in assay [9], in assay [10], in assay [11] and in assay [12] was inactive. Further, the outcome in assay [13], in assay [14], in [15], in [16], in assay [18] and in [19] was inactive. Besides, in assay [20], the compound was called inactive. Also, the AC50 in [17] is 27.6 µM (active).
Consider `C[C@]12CC[C@H](O)C[C@H]1CC[C@@H]1[C@@H]2C[C@@H](O)[C@]2(C)[C@@H](C3=CC(=O)OC3)CC[C@]12O`, for which the AC50 in assay [1] was 3.11 µM (active); in [2] it was 2.8 µM (active); in assay [4] it was 865 nM (active); in [7], 2.68 µM (active); in assay [9] it was 8.76 µM (active); in [11], 8.56 µM (active). Besides, the AC50 in [12] is 7.98 µM (active); in assay [15], 2.73 µM (active); in assay [16], 513 nM (active); in [17] it was 1.87 µM (active); in [19], 1.28 µM (active); in [20], 1.74 µM (active). Besides, the outcome in [3], in [5], in assay [6], in assay [8], in assay [10] and in assay [13] was inactive. For the same compound, the compound was classed as inactive in assay [14] and in [18].

For the origin of these results see PubChem BioAssay (EPA / NIEHS).
